High-throughput results from PubChem.
This is a sample that favours compounds with a hit; in the whole collection about 1.7% have one here.
GLP1R cytotox: cytotoxic in the GLP-1 receptor inverse agonist counter-screen; HEK293 cAMP-luciferase reporter cells, luminescence, 24 h; Potency, µM (top dose mostly 38.3 µM), hits mostly inhibitors; 0.13% of 410,000 active; AID 624418;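 also: loss of luciferase light is scored as toxicity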
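Compound-treated cells are incubated 24 hr at 37 deg C under 5% CO2 after a 12 hour attachment period, then luciferase detection reagent is added and luminescence is measured following 12 min at room temperature; lowered signal indicates toxicity.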
GLP-1R agonist: agonists of human GLP-1 receptor | HEK293 GLP-1R CRE-luciferase, luminescence, 4-6 h; cells express a hypersensitive GLP-1R form | Potency, µM (top dose mostly 45.6 µM), hits mostly activators | 0.007% of 380,000 active | P43220
PTHR1 ag: PTHR1 (human) receptor agonism. 0.075% of 410,000 active. Q03431. AID 743266. Potency, µM (series often up to 115 µM), most hits filed as activators. HEK293 GP2 PTHR1 cells, GloSensor cAMP luminescence, 1 h; also: nearly all actives have a fitted effect of over 55% in size
Target sequence (Q03431 whole entry, looked up): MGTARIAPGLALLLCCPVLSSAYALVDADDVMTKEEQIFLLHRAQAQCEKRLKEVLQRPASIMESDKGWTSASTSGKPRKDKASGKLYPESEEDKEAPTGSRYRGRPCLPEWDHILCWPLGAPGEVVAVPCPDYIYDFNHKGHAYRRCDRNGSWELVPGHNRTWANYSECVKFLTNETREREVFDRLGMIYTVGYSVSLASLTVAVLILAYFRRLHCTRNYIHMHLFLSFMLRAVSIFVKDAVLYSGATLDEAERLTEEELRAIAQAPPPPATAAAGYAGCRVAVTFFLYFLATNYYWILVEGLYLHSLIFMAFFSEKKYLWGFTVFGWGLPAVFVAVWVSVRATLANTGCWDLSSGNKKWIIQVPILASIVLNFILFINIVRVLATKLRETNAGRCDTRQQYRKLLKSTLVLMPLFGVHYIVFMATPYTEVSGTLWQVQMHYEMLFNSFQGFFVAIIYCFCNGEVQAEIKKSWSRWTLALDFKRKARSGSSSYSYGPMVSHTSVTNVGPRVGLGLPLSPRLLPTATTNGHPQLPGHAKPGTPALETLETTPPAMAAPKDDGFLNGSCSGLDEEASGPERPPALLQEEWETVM
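HEK-293-derived GP2 cells expressing PTHR1 and a GloSensor cAMP reporter, 3,000/well, plated overnight, given luciferin plus IBMX (each 0.5 mM as added) for 1 h at 37 °C, then compound for 1 h at 37 °C. Luminescence was read after 15 min at room temperature.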
GLP-1R inv ag: acts as inverse agonist at human GLP-1 receptor | Potency, µM (highest dose often 38.3 µM), actives largely listed as inhibitors | HEK293 GLP-1R CRE-luciferase, luminescence, 24 h; GLP-1R form is constitutively active | P43220 | AID 624417 | 1.6% of 410,000 active; also: nearly all actives have a fitted effect of over 55% in size
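qHTS in 1536-well format: reporter HEK293 cells expressing constitutive GLP-1R activity in DMEM + 10% Nu serum, 24 hr with compounds at 37 deg C, luminescence read after 12 min with detection reagent.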
Large screens that a line does not name were inactive. Calls follow the shape of the dose curve; as a rule, active = well fitted curve in the direction sought with a large enough effect; inconclusive = small, poorly fitted or top-dose-only effect, or another doubt; inactive = no such curve, though single readings can be large; an effect the other way counts as inactive or inconclusive.

COc1ccccc1NC(=O)CSC1=Nc2ccccc2C2=NC(CCC(=O)NCc3cccs3)C(=O)N12 (stereo not given)	GLP-1R inv ag inconclusive (no result: GLP-1R agonist)
C/C(=N\Nc1ccc(F)cc1F)c1ccc(Br)s1	GLP-1R inv ag 13µM
C[C@H](CO)N1C[C@H](C)[C@H](CN(C)Cc2ccccc2)Oc2ccc(NC(=O)Nc3ccc(F)cc3)cc2C1=O	GLP-1R inv ag 11µM
CCOc1ccc(-c2cc3c(=O)n(CC(=O)NCc4ccc(C)cc4)ccn3n2)cc1	none (no result: GLP-1R agonist)
Cc1ccc(C)c(NC(=S)N/N=C2\CCc3ccccc32)c1	GLP1R cytotox inconclusive, GLP-1R inv ag inconclusive
Cc1cccc(C)c1OCC(=O)OC/C(O)=C(\C#N)c1nc2ccccc2[nH]1	GLP1R cytotox inconclusive, GLP-1R inv ag inconclusive
CCOC(=O)CC(NC(=O)Cn1nnc(-c2ccc(C(F)(F)F)cc2)n1)c1ccc(C)cc1 (stereo not given)	none
O=S(=O)(c1ccccc1Cl)N1CCC(Cc2ccccc2)CC1	GLP-1R inv ag 7.9µM
Cc1c(Cl)cccc1Nc1nc(NCCO)c2ccccc2n1	GLP1R cytotox inconclusive, GLP-1R inv ag 2.5µM
CC(O)CNc1nc2sc3c(c2c(=O)n1CCc1ccccc1)CCCCC3 (stereo not given)	GLP1R cytotox inconclusive, GLP-1R inv ag 4.5µM
Fc1cccc(C2NN=C(c3ccccc3)S2)c1 (stereo not given)	PTHR1 ag inconclusive
Cc1cc(Br)ccc1NC(=O)CNC(=O)CN1C(=O)NC2(CCCCCC2)C1=O	none
C=Cc1c(C)/c2[n-]/c1=C\c1[n-]c(c(CC)c1C)/C=c1\[n-]c3c(c1C)C(=O)C(C(=O)[O-])C=3c1[n-]c(c(C)c1CCC(=O)[O-])\C=2.[Cu].[Na+].[Na+] (stereo not given)	none (no result: GLP1R cytotox, PTHR1 ag, GLP-1R inv ag)
CC(C)Oc1cc(F)ccc1-c1cc(C(=O)Nc2ccc(C(C)C)cc2)[nH]n1	GLP-1R inv ag inconclusive
Cc1cc([N+](=O)[O-])c2ccccc2c1NS(=O)(=O)c1ccccc1	GLP-1R inv ag 10µM
O=C(Nc1nnc(S(=O)(=O)N2CCN(c3ccc(F)cc3)CC2)s1)c1ccc(Cl)cc1	none (no result: GLP-1R agonist)
Cc1ccc(-c2nc(CS(=O)CC(=O)NC(C)CCc3ccccc3)c(C)o2)cc1 (stereo not given)	GLP-1R inv ag 8.91µM
O=C(Nc1c2c(nn1-c1ccc(Cl)cc1)CS(=O)(=O)C2)c1ccc(Br)cc1	GLP1R cytotox inconclusive, GLP-1R inv ag inconclusive
CCn1cc(CCCC(=O)NCc2cccc(OC)c2)c2ccccc21	GLP-1R inv ag 10µM
OCCN1CCN(c2ncnc3c2c(-c2ccccc2)cn3-c2ccc(F)cc2)CC1	none
CCCC(=O)OC/C(O)=C(\C#N)c1nc2ccccc2[nH]1	GLP1R cytotox 10µM, GLP-1R inv ag inconclusive
CC(OCCN1CCCC1)(c1ccc(F)cc1)c1ccc(F)cc1	GLP1R cytotox inconclusive, GLP-1R inv ag 10µM
CSc1cccc(NC(=O)C2CCN(S(=O)(=O)c3ccc4c(c3)CCCN4C(=O)C3CCC3)CC2)c1	none (no result: GLP-1R agonist)
COc1ccc(-c2nc3c(C(=O)NCCN(C)C)cccc3c3ccccc23)cc1	GLP1R cytotox inconclusive, GLP-1R inv ag 10µM
CC(C)(C)NCC(O)COc1ccccc1C(C)(C)C (stereo not given)	GLP-1R inv ag 7.94µM
Cc1ccc2ccc(C(Nc3ccccc3)c3ccc(Cl)cc3)c(O)c2n1 (stereo not given)	GLP-1R inv ag inconclusive (no result: GLP-1R agonist)
CCc1ccc(C(=O)NNc2ccc(Cl)cc2)cc1	GLP1R cytotox inconclusive, GLP-1R inv ag 1µM
Cc1ccc(OCCNC(=O)c2cccc(S(=O)(=O)NCc3ccccc3)c2)cc1	GLP1R cytotox inconclusive, GLP-1R inv ag 5.01µM
CC(=O)c1cccc(NC(=O)C2CCN(S(=O)(=O)c3ccc4c(c3)oc(=O)n4C)CC2)c1	none
CC(C)(C)NCC(O)COc1c(F)cc(Br)cc1F (stereo not given)	none
Cc1ccc(SCC(=O)NC2CC3CCC(C2)N3C)cc1 (stereo not given)	none
Cc1cccc(N2CCN(C(=O)c3cccn3-c3nnc(N4CCCCC4)s3)CC2)c1C	GLP-1R inv ag inconclusive (no result: GLP-1R agonist)
O=C(CSCC(=O)N1CCCCC1)Nc1nc(-c2ccccc2)c(-c2ccccc2)s1	GLP-1R inv ag 5.6µM
O=C(NCc1ccccc1)C1=C[C@@H](c2csc3ccccc23)C[C@@H](OCc2ccc(CO)cc2)O1	GLP-1R inv ag 8.91µM
C=CCc1ccc(O)c(-c2cc(CC=C)ccc2O)c1	GLP-1R inv ag 11µM
CCOc1cc(/C=C/C(=O)c2ccc3c(c2)OCCO3)ccc1OCC(=O)N(C)C	GLP-1R inv ag 13µM
Cc1cc(C)cc(NC(=O)Cn2c(=O)n(C(C)C)c(=O)c3oc4ccccc4c32)c1	none (no result: GLP-1R agonist)
Oc1ccc(C(=S)N2CCN(Cc3ccccc3)CC2)cc1	none
CCN(C(=O)CC(C)C)c1nnc(Cn2nnc3ccccc32)s1	none
CC(C)N(CC(N)=O)C(=O)c1sc2cc(F)ccc2c1Cl	none
CC1=NN(C(N)=S)C(=O)C1N=Nc1ccccc1O (stereo not given)	none
CCOc1ccc(-c2c(C(=O)N/N=C/c3cccs3)nnn2-c2nonc2N)cc1	none
O=C1Nc2cc(C(=O)NCCCN3CCOCC3)ccc2S/C1=C/c1cccc(Cl)c1	none
CC(C)(C)OC(=O)N(CCc1ccccc1)Cc1ccccc1OCc1ccc(NC(=O)C2CCC2)cc1	GLP-1R inv ag 3.5µM
CCN1C(=O)[C@H]2[C@@H](c3ccc(-c4ccc5c(c4)OCO5)cc3)N[C@@](Cc3ccccc3)(C(=O)OC)[C@H]2C1=O	none
CCC(C)(C)C1CCC2(CC1)NC(=O)N(CC(=O)N(C)Cc1ccc(OC(F)F)cc1)C2=O (stereo not given)	GLP-1R inv ag 1.4µM
CCOC(=O)c1ccc(NC(=O)Nc2ccc(F)cc2)cc1	GLP1R cytotox inconclusive, GLP-1R inv ag 4.5µM
CCCOc1ccc(CNC(=O)c2ccc3c(c2)N(Cc2ccccc2)CCS3)cc1	GLP-1R inv ag inconclusive (no result: GLP-1R agonist)
Cc1ccc(-c2cn(-c3ccc(Cl)cc3)c(S(=O)(=O)CC(=O)Nc3ccccc3)n2)cc1	GLP-1R inv ag inconclusive (no result: GLP-1R agonist)
CC(C)c1cnc2c(c1SCc1ccc([N+](=O)[O-])cc1)c(=O)n(C)c(=O)n2C	none (no result: GLP-1R agonist)
O=C(NC(=S)Nc1ccccn1)c1ccc(-c2ccccc2)cc1	GLP1R cytotox inconclusive, GLP-1R inv ag inconclusive
COc1ccc(N2CCN(C(=O)NC34CC5CC(CC(C5)C3)C4)CC2)cc1	GLP-1R inv ag 7.94µM
C=C(C)CNC(=S)N/N=C1\CCCCc2ccccc21	GLP1R cytotox 4µM, GLP-1R inv ag inconclusive
N=c1c2c(n(Cc3cccc(Cl)c3)c3c1CCC3)CCCC2	GLP1R cytotox 5µM
COc1ccccc1C(C[N+](=O)[O-])c1c[nH]c2ccccc12 (stereo not given)	GLP-1R inv ag 10µM
O=C(Cc1ccccc1)N/N=C/c1ccc2cccc(O)c2n1	GLP1R cytotox 5.62µM, GLP-1R inv ag inconclusive
CC1=NN(C(=O)CSCc2ccccc2)C(O)(c2ccc(Cl)cc2)C1 (stereo not given)	GLP-1R inv ag inconclusive
Cc1sc2ncnc(SC(C)C(=O)N3c4ccccc4Sc4ccccc43)c2c1C (stereo not given)	GLP-1R inv ag 8.9µM
CC(C)c1ccc(Nc2nc(NCc3ccco3)nc(N3CCOCC3)n2)cc1	GLP-1R inv ag 2.24µM
CN1CCCC1CCNc1ccc2sc3ccccc3c(=O)c2c1 (stereo not given)	GLP1R cytotox inconclusive, GLP-1R inv ag 14.1µM
Cc1ccc(-n2nc(CO)c(C(=O)NCCCCc3ccccc3)n2)cc1	none (no result: GLP-1R agonist)
